Screen size: about 300,000 compounds; about 2,700 (0.9%) were called active.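 How the source made its calls: active means mean inhibition of at least 30% with at least half of replicates also reaching 30%; inconclusive means no clear call, values can overlap the other calls; inactive means the rest.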 For the sample, actives were picked, then their nearest neighbours and some compounds at random.

This assay has as its target Golgi-associated PDZ and coiled-coil motif-containing protein (Homo sapiens) (UniProt Q9HD26). Kind of assay: untagged CAL PDZ binding inhibitors, primary screen, biochemical, fluorescence polarization, HTS (AID 602252).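 Further: 0% = DMSO neutral control and 100% = excess unlabeled competitor peptide PRC23.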 The conditions noted are these: purified CAL PDZ, TMR-peptide fluorescence polarization, 1 h; at 24.9 µM; active compounds read high.
In the case of `Cc1ccc(NC(=O)c2ccc(Cl)nc2)cc1S(=O)(=O)N1CCOCC1`, the inhibition was -1.23% (inactive). For the compound `COc1ccc(-c2ccc(CCC(=O)O)n2-c2ccc(O)cc2)cc1`, the inhibition was -0.609% (inactive). With `CCCCN1CC(COCc2ccccc2)OCCS1(=O)=O` (configuration not stated) the figure was -4.9% (inactive); with `NC(=O)C1(Nc2ccc([N+](=O)[O-])cc2)CCCC1`, -0.108% (inactive); with `CC(=O)c1ccc(NC(=O)CSC(=S)N2CCCC2)cc1`, -3.19% (inactive). `CCOC(=O)N(Cc1ccccc1)C1CC1`: the inhibition is -3.68% (inactive). Then `Cc1cc2c(cc1C)NC1(C[C@H]3CCC(=O)N4CC[C@@H](C1)[C@@H]34)C(=NC(C)(C)CC(C)(C)C)N2` (some centres not stated), with -3.52% (inactive); and `COCCN(C(=O)C(C)N1C(=O)c2ccccc2C1=O)c1c(N)n(CC(C)C)c(=O)[nH]c1=O` (configuration not stated), with -19.9% (inactive); and `CCOC(=O)c1ccccc1OC(=O)Oc1ccccc1C(=O)OCC`, with 1.49% (inactive). With `Cc1cc(C)c2c(-n3cccc3)c(C(=O)NNS(=O)(=O)c3ccc(F)cc3)sc2n1` the figure was 44.4% (active); with `CN(CCc1ccccc1)C(=O)c1cccc(NC(=O)Cc2cccc(NC(=O)C3CCCN(C(=O)CCc4ccccc4)C3)c2)c1` (configuration not stated), -1.89% (inactive).

With `CCOC(=O)C(C)n1cnc2sc(C)c(C)c2c1=O` (configuration not stated), the inhibition is -4.48% (inactive). Then `CCOCc1nnc(NC(=O)CCS(=O)(=O)Cc2ccccc2)s1`, with -2.55% (inactive); and `CC(=O)c1ccc(OCC(O)CN2CCN(S(=O)(=O)c3cccc(Br)c3)CC2)cc1` (configuration not stated), with 35% (active).

As for `COc1ccc(-c2noc(CCC(=O)N3CCN(c4cccc(C)c4)CC3)n2)cc1`, the inhibition was -3.56% (inactive). Then `Cc1cc(-c2nnc(SCC(=O)Nc3ccc(S(N)(=O)=O)cc3)n2N)n[nH]1`, with 2.84% (inactive). Then `CCCCc1nnc(NC(=O)CS(=O)(=O)Cc2ccccc2)s1`, with 30.2% (active); and `O=C(OCC(=O)N1CCN(c2ccccc2)CC1)c1ccc([N+](=O)[O-])s1`, with 4.92% (inactive). With `O=C1CN(C(=O)COC(=O)/C=C/c2ccc(F)cc2)c2ccccc2N1` the figure was -2.46% (inactive). `COc1ccccc1N(CC(=O)N1CCCCC1)S(=O)(=O)c1ccccc1`: the inhibition was -3.76% (inactive). With `CC1CN(C(=O)c2ccc([N+](=O)[O-])s2)CC(C)O1` (configuration not stated) the figure was 0.023% (inactive); with `COc1ccc(CCNC(=O)COc2cc(C)cc3oc(=O)c(C)c(C)c23)cc1OC`, -1.33% (inactive); with `O=C(Nc1ccc(S(=O)(=O)N2CCOCC2)cc1)C1CCN(S(=O)(=O)c2ccc(Cl)cc2)CC1`, -10.9% (inactive).

Regarding `O=C(COC(=O)CNC(=O)c1ccccc1F)NCC(F)(F)F`, the inhibition was -0.464% (inactive).

As for `CCCCCc1ccc(-c2cn(Cc3ccc4ccccc4c3)nn2)cc1`, the inhibition is -1.31% (inactive). Then `CCOc1ccc(N/C(N)=N/c2nc(C)c(C)c(=O)[nH]2)cc1`, with 42% (active).

For the compound `CCN(CC(=O)NCc1ccco1)S(=O)(=O)c1ccc(F)cc1`, the inhibition is -5.17% (inactive). Regarding `Cc1c(NS(=O)(=O)c2cccc(C(=O)Nc3ccc(SC(F)F)cc3)c2)c(=O)n(-c2ccccc2)n1C`, the inhibition is -2.68% (inactive). Then `CC1(C)CC(N2CCN(C(c3ccccc3)c3ccccc3)CC2)=CC(=[N+]2CCCCC2)C1`, with 46.7% (active). With `CS(=O)(=O)N(CC(=O)Nc1ccc(F)cc1)C1CCCCC1`, the inhibition is -14.6% (inactive). Take `COc1ccccc1N(CCOc1ccccc1)S(=O)(=O)c1ccccc1`: the inhibition was 71% (active). With `O=C1c2ccccc2C(=O)C1C(=O)C1CC1` the figure was -5.16% (inactive); with `Nc1ncnc2c1ncn2[C@@H]1O[C@H](CNS(=O)(=O)c2ccc(-c3ccno3)s2)[C@@H](O)[C@H]1O`, -0.947% (inactive). With `CC(=O)Nc1ccc(C(=O)Nc2cc(S(=O)(=O)N3CCOCC3)ccc2N2CCOCC2)cc1` the figure was -4.08% (inactive); with `O=C(NCCCc1ccccc1)C1CCC(=O)N(CCc2ccc(Cl)cc2)C1` (configuration not stated), -3.25% (inactive). With `COc1cccc(C=CC(=O)C=CC=Cc2ccccc2)c1` the figure was 0.692% (inactive); with `CNN/C(N=Cc1ccc([N+](=O)[O-])s1)=N\S(=O)(=O)c1cc(C)c(Cl)cc1SCc1ccccc1`, 66.8% (active); with `COc1ccc(-c2nc3cc(C)ccn3c2NC2CCCCC2)cc1SC1CCCCC1`, -0.092% (inactive).

For the compound `CCCCn1c(=S)[nH]c2ccccc2c1=O`, the inhibition was -2.2% (inactive). Then `S=C(c1ccc(-c2ccccc2)o1)N1CCCCC1`, with 54.6% (active); and `COc1ccc(-c2c(-c3cc(OC)cc(OC)c3)n(C)c3ccc(-c4ccn[nH]4)cc23)cc1`, with -3.15% (inactive); and `N#CCCN1CCN(S(=O)(=O)c2ccc(S(=O)(=O)N3CCCC3)cc2)CC1`, with 2.13% (inactive). On to `Cc1cc([N+](=O)[O-])ccc1NS(=O)(=O)c1ccccc1`, for which the inhibition is 2.21% (inactive).

Regarding `COc1ccc(C(=O)CSc2nnc(COc3ccccc3)n2Cc2ccco2)cc1`, the inhibition is -1.09% (inactive). With `COc1ccc(C(=O)NCc2nnc(SCC(=O)Nc3cccc(OC)c3)o2)cc1` the figure was -4.41% (inactive); with `CC(=O)N1CCN(C(=O)C2(NC(=O)Nc3ccc(C)cc3)CCCCC2)CC1`, 48% (active); with `O=C(O)c1ccc(/C=N/NC(=S)NCc2ccccc2)cc1`, -1.3% (inactive).

For `CCOC(=O)C1=C(C)N(C[C@@H]2CC[C@@H](Cc3ccc(-c4ccccc4)cc3)O2)C(=O)NC1c1ccc([N+](=O)[O-])cc1` (some centres not stated), the inhibition is -2.42% (inactive).

For `O=C1C=CN2CCCC2CC1` (configuration not stated), the inhibition is -1.74% (inactive). Then `Cc1cc(OCCCC(=O)Nc2cc(S(=O)(=O)N3CCOCC3)ccc2N2CCOCC2)ccc1Cl`, with -3.89% (inactive); and `CCCCC(=O)NC(c1ccc(OC)c(OC)c1)c1ccc2cccnc2c1O` (configuration not stated), with -1.93% (inactive); and `O=C(OCC(=O)N1CCOCC1)c1ccc(N2CCOCC2)c([N+](=O)[O-])c1`, with 53.8% (active). Turning to `O=C(Nc1nnc(CCc2ccccc2)s1)C1CCCO1` (configuration not stated), the inhibition is 32% (active).

With `CC1(C)C(=O)CCC2(C)C1=CCC1C2C(=O)CC2(C)C1CCC2(O)C(=O)CO` (configuration not stated), the inhibition was -4.84% (inactive). As to `O=C(NCc1ccccc1Cl)C1CCN(S(=O)(=O)c2cccc3nonc23)CC1`, the inhibition was -3.79% (inactive).

As for `O=C(NN=Cc1ccccc1O)NN=Cc1ccccc1O`, the inhibition was -7.2% (inactive). On to `CCCCCC1CC(COc2ccccc2)OC1=O` (configuration not stated), for which the inhibition was 8.53% (inactive).

The term inhibition denotes the change of the read-out against control, counted positive when it falls.
